Measured values taken from PubChem BioAssay.
Where “and” joins values, the source holds several entries; their conditions need not be identical. Equal values may be shown once. Calls of active or inactive are those of the source. Unless noted, the rule behind the calls is not given here.

Columns and labels:
[1] = HepG2 liver cancer cell viability effects, profiling panel, resazurin fluorescence, 24 h, PK04 Diversity Set (AID 1172); settings: higher = more signal; note: test concentration not given here
[2] = basal S. cerevisiae growth modulation, no modifier, primary screen, OD600, strain BY4716, 24 h, basal condition (AID 1173); settings: OD600, 24 h, higher = more signal, called active from +8 up or from −8 down
[3] = MM1S myeloma cell viability, profiling panel, resazurin fluorescence, basal, 24 h, PK04 Diversity Set (AID 1174); settings: higher = more signal, called active from +8 up or from −8 down;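 note: MM1S multiple myeloma cell line; test concentration not given here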
[4] = target: Dihydroorotate dehydrogenase (quinone), mitochondrial (Plasmodium falciparum (isolate 3D7)) (UniProt Q08210); assay: PfDHODH enzyme inhibitors, primary screen, biochemical, C-terminal His tag, absorbance 600 nm (AID 1175); settings: DCIP absorbance 600 nm, higher = more signal, called active from +8 up or from −8 down;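 note: recombinant parasite enzyme with a five histidine tag at its C terminus; test concentration not given here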
[5] = P. aeruginosa biofilm formation inhibitors, primary screen, strain PAO1, LB-PBS medium, absorbance 600 nm (AID 1176); note: test concentration not given here; settings: P. aeruginosa PAO1 growth/biofilm, A600, 12 h; higher = more signal
[6] = S. cerevisiae RM11-1a growth modifiers, primary screen, strain RM11-1a, OD600, basal, 24 h (AID 1177); settings: OD600, 24 h, higher = more signal, called active from +8 up or from −8 down;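 note: cultures grown under basal conditions with no added stressor; test concentration not given here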
[7] = E. coli acrAB mutant growth effects, primary screen, E. coli filamentation inducers, strain DRC39, OD650, 24 h (AID 1178); settings: higher = more signal, called active from +8 up or from −8 down;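 note: growth measured as culture turbidity by optical density at 650 nm; test concentration not given here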
[8] = E. coli acrAB mutant growth effects, primary screen, E. coli filamentation inducers, strain DRC39, OD650, 48 h (AID 1179);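 note: screen aims at cell division blockers that make cells filament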; settings: E. coli DRC39 delta-acrAB growth, higher = more signal, called active from +8 up or from −8 down
[9] = RPMI8226 myeloma cell viability, profiling panel, resazurin fluorescence, basal, 24 h, PK04 Diversity Set (AID 1180); settings: higher = more signal;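 note: RPMI8826 multiple myeloma cell line at 5000 cells per well; test concentration not given here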
[10] = target: E3 ubiquitin-protein ligase XIAP (Homo sapiens) (UniProt P98170); assay: XIAP binders, primary screen, biophysical, small-molecule microarray, fluorescence 635 nm (AID 1181); settings: small-molecule microarray binding, higher = more signal;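 note: score merges 667 nm emission and signal to noise over triplicate slides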
Chain of E3 ubiquitin-protein ligase XIAP (Homo sapiens) (P98170 whole entry, looked up): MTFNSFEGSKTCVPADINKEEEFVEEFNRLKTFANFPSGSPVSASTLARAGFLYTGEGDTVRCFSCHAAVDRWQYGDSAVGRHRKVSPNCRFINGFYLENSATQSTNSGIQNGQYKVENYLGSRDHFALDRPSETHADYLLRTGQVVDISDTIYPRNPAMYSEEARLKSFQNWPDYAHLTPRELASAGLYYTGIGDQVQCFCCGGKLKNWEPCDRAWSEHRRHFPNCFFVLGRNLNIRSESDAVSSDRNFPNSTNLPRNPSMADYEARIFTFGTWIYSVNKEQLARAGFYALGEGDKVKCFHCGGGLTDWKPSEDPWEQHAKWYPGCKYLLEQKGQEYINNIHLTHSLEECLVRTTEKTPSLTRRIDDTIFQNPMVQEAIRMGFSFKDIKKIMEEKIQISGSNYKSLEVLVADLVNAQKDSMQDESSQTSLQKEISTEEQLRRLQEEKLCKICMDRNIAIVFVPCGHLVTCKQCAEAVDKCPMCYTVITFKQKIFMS

Chain of Dihydroorotate dehydrogenase (quinone), mitochondrial (Plasmodium falciparum (isolate 3D7)) (Q08210 whole entry, looked up): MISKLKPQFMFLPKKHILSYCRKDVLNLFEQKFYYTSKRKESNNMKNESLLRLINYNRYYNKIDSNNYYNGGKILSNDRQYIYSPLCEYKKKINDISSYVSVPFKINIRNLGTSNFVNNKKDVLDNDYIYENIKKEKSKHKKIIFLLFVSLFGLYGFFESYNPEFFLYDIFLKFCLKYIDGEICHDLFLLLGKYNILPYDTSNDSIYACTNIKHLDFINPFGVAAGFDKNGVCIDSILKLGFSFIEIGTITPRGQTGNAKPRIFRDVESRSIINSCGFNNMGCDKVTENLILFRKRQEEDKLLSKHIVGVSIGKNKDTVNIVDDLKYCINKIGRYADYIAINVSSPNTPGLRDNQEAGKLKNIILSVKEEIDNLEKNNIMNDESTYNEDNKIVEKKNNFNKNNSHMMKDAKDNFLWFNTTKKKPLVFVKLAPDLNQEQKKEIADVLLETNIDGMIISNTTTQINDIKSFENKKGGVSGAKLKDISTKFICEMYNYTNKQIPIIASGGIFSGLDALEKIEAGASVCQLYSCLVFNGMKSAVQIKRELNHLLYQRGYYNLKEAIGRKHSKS

COC(=O)[C@@]1(Cc2ccc(OC)cc2)[C@H]2c3cc(C(=O)N(C)C)n(Cc4ccc(O)c(OC)c4)c3C[C@H]2CN1C(=O)c1ccccc1
z-score [1]: 0.613 and -0.518 | z-score [2]: 1.5 (inactive) and 1.69 (inactive) | z-score [3]: -0.475 (inactive) and -1.77 (inactive) | composite z-score [4]: 0.243 (inactive) and 0.355 (inactive) | z-score [5]: -0.499 (inactive) and -0.347 (inactive) | z-score [6]: 0.884 (inactive) and 1.29 (inactive) | z-score [7]: 0.247 (inactive) and 0.423 (inactive) | z-score [8]: -0.128 (inactive) and -0.102 (inactive) | z-score [9]: 0.381 and -2.92 | composite z-score [10]: -0.207 and 0.277

C=CCN(CCCCC)C(=O)C1N(CCOCCO)C(=O)C2C(C(=O)O)C3C=CC21O3 (stereo not given)
z-score [1]: -0.541 and -0.785 | z-score [2]: 0.709 (inactive) and 1.12 (inactive) | z-score [3]: -0.885 (inactive) and -1.41 (inactive) | composite z-score [4]: 1.39 (inactive) and -0.109 (inactive) | z-score [5]: -0.553 (inactive) and -0.469 (inactive) | z-score [6]: 0.892 (inactive) and 0.451 (inactive) | z-score [7]: -0.649 (inactive) and -0.537 (inactive) | z-score [8]: -0.496 (inactive) and -0.506 (inactive) | z-score [9]: -0.724 and -0.899 | composite z-score [10]: -0.113 and -0.124

CCOC(=O)[C@@H]1CC2O[C@]23C[C@@H]1C(=O)N1CCC[C@@H]1[C@H]3O[Si](C)(C)C(C)(C)C (stereo not given in full)
z-score [1]: -0.464 and -0.0421 | z-score [2]: -0.648 (inactive) and -2.06 (inactive) | z-score [3]: -0.645 (inactive) and -0.942 (inactive) | composite z-score [4]: -0.0009 (inactive) and -0.513 (inactive) | z-score [5]: 0.167 (inactive) and 0.0117 (inactive) | z-score [6]: -0.159 (inactive) and -0.702 (inactive) | z-score [7]: 0.215 (inactive) and -0.512 (inactive) | z-score [8]: -0.215 (inactive) and -0.122 (inactive) | z-score [9]: -0.586 and -0.593 | composite z-score [10]: 0.0618 and -0.142

CC(C)CON=C1C[C@@H](O)[C@@H](O)[C@@H]2[C@@H]3C(=O)N(c4cccc(Oc5ccccc5)c4)C(=O)[C@@H]3CC[C@H]12
z-score [1]: 0.608 | z-score [2]: 0.121 (inactive) | z-score [3]: 0.768 (inactive) | composite z-score [4]: -0.564 (inactive) | z-score [5]: 0.34 (inactive) | z-score [6]: 0.79 (inactive) | z-score [7]: 0.85 (inactive) | z-score [8]: 0.0947 (inactive) | z-score [9]: 1.33 | composite z-score [10]: -0.055

C#CCN1C(/C=C/c2ccccc2)C(=O)OC[C@H]1c1ccccc1 (stereo not given in full)
z-score [1]: 0.0256 and 1.82 | z-score [2]: -5.79 (inactive) and -4.84 (inactive) | z-score [3]: 0.911 (inactive) and 0.42 (inactive) | composite z-score [4]: -3.42 (inactive) and -0.43 (inactive) | z-score [5]: -0.73 (inactive) | z-score [6]: -2.77 (inactive) and -0.151 (inactive) | z-score [7]: 2.04 (inactive) and 0.715 (inactive) | z-score [8]: 0.639 (inactive) and -0.294 (inactive) | z-score [9]: 0.681 and 1.36 | composite z-score [10]: 0.0727 and -0.0871

C=CCN1C(=O)[C@]2(O[C@H](CCn3cc(CCO)nn3)[C@@H]([Si](C)(C)c3ccc(OC)cc3)[C@@H]2C)c2cc(N3C(=O)c4cccc5cccc3c45)ccc21
z-score [1]: -6.38 and -6.41 | z-score [2]: 1.99 (inactive) and 1.56 (inactive) | z-score [3]: -9.01 (active) and -9.12 (active) | composite z-score [4]: 1.19 (inactive) and 1.35 (inactive) | z-score [5]: 0.355 (inactive) and 1.15 (inactive) | z-score [6]: 4.03 (inactive) and 3.23 (inactive) | z-score [7]: 1.91 (inactive) and 1.72 (inactive) | z-score [8]: 0.906 (inactive) and 0.389 (inactive) | z-score [9]: -6.26 and -6.25 | composite z-score [10]: -0.178 and 0.0256

CC(C)=NO[C@@H](C)c1cc(-c2c(C)cc(C)cc2C)no1
z-score [1]: -0.18 | z-score [2]: -2.48 (inactive) | z-score [3]: 0.672 (inactive) | composite z-score [4]: -2.98 (inactive) | z-score [5]: 0.499 (inactive) | z-score [6]: -0.395 (inactive) | z-score [7]: -0.328 (inactive) | z-score [8]: -2.9 (inactive) | z-score [9]: 0.0684 | composite z-score [10]: 0.0251

COC(=O)C1=C(C)N(Cc2ccccc2)C2=C(C(C)=O)[C@H](c3ccccc3)[C@@](O)(C(=O)OC)C(=O)N2[C@@H]1c1ccccc1
z-score [1]: 1.38 and 0.559 | z-score [2]: -2.41 (inactive) and -3.21 (inactive) | z-score [3]: 1.07 (inactive) and 0.983 (inactive) | composite z-score [4]: 0.523 (inactive) and -1.82 (inactive) | z-score [5]: 1.08 (inactive) | z-score [6]: -0.107 (inactive) and -3.5 (inactive) | z-score [7]: 1.32 (inactive) and 0.552 (inactive) | z-score [8]: 0.972 (inactive) and -1.35 (inactive) | z-score [9]: 1.27 and 0.0662 | composite z-score [10]: 0.0177 and -0.244
